According to PubChem BioAssay (NCI):
Compounds without any hit were thinned out: in the full panel of roughly 79,000, 15% have a hit. Values without a mark were called inactive. The source made the active and inactive calls. Rule as the data show it: active = growth inhibition above about 70%; inactive = the rest.

Legend:
[1] = NCI Yeast Anticancer Drug Screen. Data for the rad50 strain (AID 155);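 also: 0% = growth of vehicle-only cultures of the same strain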; conditions: S. cerevisiae rad50 strain growth inhibition, stronger effect = higher value
Procedure, shortened: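 Growth of the mutant yeast was measured after compound exposure and referenced to vehicle-treated cultures.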

[2] = NCI Yeast Anticancer Drug Screen. Data for the mec2-1 strain (AID 157); conditions: S. cerevisiae mec2-1 strain, stronger effect = higher value
Procedure, shortened: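 Growth inhibition is read against vehicle-treated controls after compound exposure of the mec2-1 yeast strain, which is defective in DNA damage repair or cell cycle control.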

[3] = NCI Yeast Anticancer Drug Screen. Data for the sgs1 mgt1 strain (AID 161);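 also: 0% = growth of cultures given vehicle only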; conditions: S. cerevisiae sgs1 mgt1 strain, stronger effect = higher value
Procedure, shortened: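 Percent growth inhibition was derived by comparing compound-exposed mutant yeast with vehicle-exposed cultures. The strain carries alterations in DNA damage repair.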

[4] = NCI Yeast Anticancer Drug Screen. Data for the cln2 rad14 strain (AID 165);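 also: 0% = growth equal to vehicle treated cultures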; conditions: S. cerevisiae cln2 rad14 strain, stronger effect = higher value
Procedure, shortened: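 Growth inhibition, relative to vehicle-treated controls, is the read-out. The test organism is a yeast strain with defined genetic alterations, cln2 rad14.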

[5] = NCI Yeast Anticancer Drug Screen. Data for the bub3 strain (AID 167); conditions: S. cerevisiae bub3 mutant strain, stronger effect = higher value
Procedure, shortened: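 Whole-cell yeast assay. The mutant strain was incubated with compounds, and growth inhibition was determined by comparison with vehicle-treated cells.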

[6] = NCI Yeast Anticancer Drug Screen. Data for the mlh1 rad18 strain (AID 175); conditions: S. cerevisiae mlh1 rad18 strain growth inhibition, stronger effect = higher value
Procedure, shortened: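 Cells of a genetically altered yeast strain, deficient in DNA damage repair, were treated with compound. Their growth was then compared with that of vehicle-treated cultures to give inhibition.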

[7] = at 5.0 µM (retest, dose inferred, filed as 0.5)
[8] = at 50.0 µM (retest, dose inferred, filed as 5.0)

Compound | growth inhibition [1, 7] | growth inhibition [1, 8] | growth inhibition ([1]; at 50.0 µM) | growth inhibition [2, 7] [%] | growth inhibition [2, 8] | growth inhibition ([2]; at 50.0 µM) | growth inhibition [3, 7] [%] | growth inhibition [3, 8] | growth inhibition ([3]; at 50.0 µM) | growth inhibition [4, 7] [%] | growth inhibition [4, 8] | growth inhibition ([4]; at 50.0 µM) | growth inhibition [5, 7] [%] | growth inhibition [5, 8] | growth inhibition ([5]; at 50.0 µM) | growth inhibition [6, 7] [%] | growth inhibition [6, 8] | growth inhibition ([6]; at 50.0 µM)
O=NNc1nc(-c2ccccn2)nc2ccccc12 | -7% | 96% (active) | 96.5% (active) | 7 | 99% (active) | 97.9% (active) | -4 | 97% (active) | 98.2% (active) | -2 | 92% (active) | 41.2% | -14 | 98% (active) | 19.9% | 1 | 99% (active) | 98.5% (active)
CC(=O)OC1=C(CC(C)C)C(=O)c2ccccc2C1=O | 7% | 67% | 69.2% | 8 | 70% (active) | 59.2% | 7 | 88% (active) | 78.6% (active) | 1 | 55% | 51% | 6 | 78% (active) | 56.6% | 20 | 85% (active) | 73.5% (active)
O=[N+]([O-])CC(O)c1ccccc1Cl (configuration not stated) | 90% (active) | 98% (active) | 99.3% (active) | 5 | 99% (active) | 99.7% (active) | -15 | 99% (active) | 99.5% (active) | -4 | 98% (active) | 98.7% (active) | 16 | 98% (active) | 99.4% (active) | 30 | 99% (active) | 99.2% (active)
CCOC(=O)c1ccc(NC(=O)O/N=C(/Cl)CC)cc1 | 4% | 83% (active) | 67% | -7 | 71% (active) | 78.5% (active) | -26 | 75% (active) | 80.1% (active) | 35 | 51% | 64.8% | -40 | 51% | 63.8% | 8 | 86% (active) | 69.7%
OCC(O)C(O)C(O)C(O)c1cnn(-c2ccccc2)n1 (configuration not stated) | 3% | -4% | 10.8% | -8 | -24% | 3.45% | 3 | -5% | 15.2% | -4 | -2% | 14.2% | -3 | 2% | -1.3% | -7 | -2% | 18.9%
O=C1C(=C2C(=O)c3ccccc3[N+]2=O)N([O-])c2ccccc21 | -2% | 36% | 69% | -6 | 59% | 56% | -3 | 52% | 84.3% (active) | -10 | 15% | 68% | -6 | 31% | 57.8% | -5 | 56% | 85.5% (active)
O=C1NC(=O)C(c2ccccc2)(c2ccccc2)C2CC3c4[nH]c5ccccc5c4CCN3CC12 (configuration not stated) | 5% | 61% | 64.5% | 6 | 63% | 59.1% | 5 | 65% | 56% | 6 | 66% | 46.6% | 6 | 51% | 37.5% | 1 | 60% | 73.8% (active)
Cc1nc2c([N+](=O)[O-])c(N3CCCCC3)c([N+](=O)[O-])cc2[nH]1 | 10% | 97% (active) | 98.8% (active) | 13 | 98% (active) | 99% (active) | 13 | 98% (active) | 99.1% (active) | 17 | 94% (active) | 97.7% (active) | 0 | 83% (active) | 98.7% (active) | 8 | 98% (active) | 99.1% (active)
CC(=O)c1nc2ccccc2n1C(C)C(=O)c1ccccc1 (configuration not stated) | 39% | 37% | 16.9% | 23 | 34% | 21.6% | 18 | 74% (active) | 68.4% | 33 | 24% | 6.15% | -7 | 35% | 37.5% | 18 | 30% | -1.7%
